Screens as filed in PubChem BioAssay.
D2 ag-1 – HTS Assay for Allosteric Agonists of the Human D2 Dopamine Receptor: Primary Screen for Agonists; 0.53% of 340,000 active; D(2) dopamine receptor (Homo sapiens), P14416; HEK293 T-REx D2 cells, calcium flux agonist mode; activation, % at 2 µM;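 active = activation over 3 SD above normal in the single-dose calcium agonist read, cut at about 30% in these data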; also: 0% is about no effect
Target sequence (P14416 whole entry, looked up): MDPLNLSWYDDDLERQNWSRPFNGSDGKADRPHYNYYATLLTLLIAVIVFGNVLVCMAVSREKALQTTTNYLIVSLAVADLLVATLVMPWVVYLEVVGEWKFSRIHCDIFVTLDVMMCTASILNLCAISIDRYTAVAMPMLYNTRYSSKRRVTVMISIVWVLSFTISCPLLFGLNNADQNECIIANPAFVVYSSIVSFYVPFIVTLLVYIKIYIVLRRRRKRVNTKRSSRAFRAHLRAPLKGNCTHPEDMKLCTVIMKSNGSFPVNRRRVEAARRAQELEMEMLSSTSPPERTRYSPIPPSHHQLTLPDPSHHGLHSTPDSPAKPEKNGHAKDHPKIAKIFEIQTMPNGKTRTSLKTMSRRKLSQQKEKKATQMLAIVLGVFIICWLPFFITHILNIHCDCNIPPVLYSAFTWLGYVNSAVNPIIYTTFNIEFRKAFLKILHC
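In this primary screen, compounds producing a positive calcium signal within 180 s of addition to tetracycline-induced, force-coupled HEK293 Trex D2 cells are flagged; cells are dye-loaded with a no-wash calcium kit beforehand.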
D2 PAM-1 – Beta-Arrestin HTS for Positive Allosteric Modulators of the Human D2 Dopamine Receptor: Potentiators. D(2) dopamine receptor (Homo sapiens), P14416. DiscoveRx D2 beta-arrestin cells, luminescence, 90 min; 100% = 57 uM dopamine signal. potentiation, % (no concentration beside the values). 0.23% of 360,000 active. AID 624464, 2012; in the data active = potentiation above about 50%
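PathHunter D2 cells, attached overnight at 37 deg C, received compound in DMSO plus dopamine at EC20 (50 nM final) for 90 min at 37 deg C. Beta-arrestin recruitment was read as luminescence after 1 h with detection reagent at ambient temperature.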
D2 PAM-2 – HTS Assay for Positive Allosteric Modulators of the Human D2 Dopamine Receptor: Primary Screen for Potentiators | D(2) dopamine receptor (Homo sapiens), P14416 | HEK293 T-REx D2, calcium flux, EC20 dopamine potentiation | potentiation, % at 10 µM | 0.34% of 340,000 active | AID 485347, 2010;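 active = potentiation over 3 SD above the plate norm, cut at about 30% in these data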; also: 0% is about no effect
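Tetracycline-induced HEK293 T-REx cells force-coupled to calcium signalling expressed D2; compounds were pin-added after a 10 s baseline, read kinetically 180 s, then an EC20 dopamine challenge followed with a further 180 s calcium read.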
D2 antagonist – HTS Assay for Allosteric Antagonists of the Human D2 Dopamine Receptor: Primary Screen for Antagonists; AID 485344, 2010; HEK293 TREx D2 cells, calcium flux, dopamine EC80; inhibition, % at 10 µM; 2% of 340,000 active; in the data active = inhibition above about 30%; inactive = below that, where a call was filed; also: 0% is about no effect
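Inhibition of EC80 dopamine-driven calcium flux, recorded kinetically, defines activity here; cells are a tetracycline-induced HEK293 T-REx line expressing force-coupled D2.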
D2 ag-2 – Beta-Arrestin HTS for Positive Allosteric Modulators of the Human D2 Dopamine Receptor: Agonists. activation, % (concentration not given with the values). D(2) dopamine receptor (Homo sapiens), P14416. DiscoveRx PathHunter D2 beta-arrestin, luminescence, 90 min; 100% = 57 uM dopamine signal. 0.084% of 360,000 active; in the data active = activation above about 40%
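Agonist mode: compounds alone added to overnight-plated D2 PathHunter cells for 90 min at 37 C, with 57 uM final dopamine (EC100) defining full response. Beta-arrestin recruitment detected by chemiluminescent reagent, read after 1 h at ambient temperature.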
* hit, by the source's call; ? = inconclusive; nt = no result given. Hits are enriched below; roughly 2.4% of the tested compounds scored in any of these assays.

SMILES	D2 ag-1	D2 PAM-1	D2 PAM-2	D2 antagonist	D2 ag-2
COC(=O)c1ccc(NC(=O)CSCc2ccccc2)cc1	-2.8	-0.1	4.6	0.1	-3.1
O=C(CCCN1CCC(c2ccccc2)C1)c1ccc2c(c1)OCCO2 (centres undefined)	2.7	-29.8	-23.4	79.1*	-1.3
COc1ccc(CNC(=O)c2cnc(N3CCCC3)nc2C)cc1	1.6	nt	10.1	nt	nt
CCOC(=O)C1CCCN(C(=O)c2nn(-c3ccc(C)cc3)c(=O)n(C)c2=O)C1 (centres undefined)	0.3	nt	14.5	nt	nt
O=C(CCS(=O)(=O)c1cccc2nonc12)NC1CCCCCC1	0.2	-2.7	-0.4	-14.4	-0.7
CC1CCCCN1C(=O)CN1CCC(c2nc3ccc(Cl)cc3[nH]2)CC1 (centres undefined)	-0.7	-7.0	-6.3	8.5	-3.5
COc1ccc2c3c(cccc13)N(C)N=C2C	-0.3	56.4*	8.4	-1.1	7.3
CCOc1ccc(C2/C(=C(/O)c3ccc(Cl)cc3)C(=O)C(=O)N2CCCN(C)C)cc1OC (centres undefined)	0.3	nt	4.6	45.2*	nt
O=C(Nc1ccccc1N1CCCCC1)c1ccc(-c2cccc(Cl)c2)o1	0.4	-6.3	11.7	-6.1	-5.6
Cc1ccc(-n2c(CNc3ccc(F)cc3)nnc2SCC(=O)NCc2ccco2)cc1	0.4	-10.1	17.5	33.9*	-3.7
OC(COc1ccc2c(c1)OCO2)CN1CCc2ccccc2C1 (centres undefined)	0.8	-31.6	-24.6	41.8*	0.1
Fc1ccccc1NC(=S)N1CCN(c2ccccn2)CC1	10.8	4.9	6.8	-0.4	-1.4
Cc1cc(C)cc(N2C(=O)C3C4C=CC(C4)C3C2=O)c1 (centres undefined)	nt	11.6	37.4*	nt	-0.4
O=C(c1ccccc1)N1CCCCC(Cl)C1=O (centres undefined)	1.6	-8.6	-1.7	31.1*	-1.5
CCc1ccc(-n2c(=O)c3c(C)c(C)sc3n(CC(=O)NCc3ccc(C)cc3)c2=O)cc1	-0.3	nt	1.4	nt	nt
CCCN(CCC)c1nn2c(=O)c(C(=O)NCc3cccc(OC)c3)cnc2s1	nt	nt	-5.5	nt	nt
FC(F)Oc1ccc(N=C2SCC3CCCCN23)cc1 (centres undefined)	-1.8	-2.9	36.4*	7.3	7.4
CCN(CC)CCCNC(=O)c1nn(C)c2c1CSc1ccccc1-2	-0.3	nt	-5.1	nt	nt
Oc1ccc(N2CCN(c3ncnc4sc5c(c34)CCC5)CC2)cc1	-0.4	68.3*	4.3	-9.1	11.1
O=C(Nc1ccc(Oc2ccccc2)cc1)c1ccc(F)c(S(=O)(=O)N2CCN(c3ccccc3F)CC2)c1	-0.1	nt	-8.4	nt	nt
COc1ccc(NC(=O)Nc2nnc(SCC(=O)Nc3cccc(C)c3C)s2)cc1	nt	nt	12.4	nt	nt
Cc1ccc(CO/N=C\Cc2snc(Sc3ncc(C(F)(F)F)cc3Cl)c2C#N)cc1	0.3	10.6	-0.5	33.5*	2.1
COc1cccc(OC)c1OCCOCCN1CCN(C)CC1	2.1	-22.7	-25.1	68.4*	0.1
CCOC(=O)C1CCCCN1C(=O)c1ccc2nc(Cc3ccc(OC)cc3)oc2c1 (centres undefined)	-0.3	1.6	30.7*	-17.5	?
CCN(CCCNC(=O)c1ccc(Sc2ccc(Cl)cc2)c(NC(C)=O)c1)c1cccc(C)c1	0.4	nt	-1.2	nt	nt
COC(=O)c1ccc(OCC2c3cc(OC)c(OC)cc3CCN2C(=O)COc2ccc(Cl)cc2)cc1 (centres undefined)	0.0	nt	-8.6	nt	nt
O=C(CCN1C(=O)/C(=C/c2ccc(F)cc2)SC1=S)NC1C=CS(=O)(=O)C1 (centres undefined)	0.4	-8.1	55.5*	-9.0	0.7
CCc1cccc(N=c2c([N+](=O)[O-])nn(-c3ccc(Cl)cc3)n2O)c1	-0.1	86.7*	-6.7	10.4	10.0
Cc1ccc(/C=C/c2nc3sc(C(=O)O)c(C)c3c(=O)[nH]2)cc1[N+](=O)[O-]	-0.2	2.2	-9.1	32.7*	?
